Values without a mark were called inactive. No rule for the calls is given here.
Target: Pantothenate synthetase (Mycobacterium tuberculosis (strain ATCC 25618 / H37Rv)) (UniProt P9WIL5)
Experiment: Coupled enzyme confirmation of inhibitors against recombinant Mtb PanC (AID 375);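 also: 0% = full reaction with vehicle and 100% = no enzyme background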
Conditions: coupled enzyme assay; at 10 µM, stronger effect = higher value

Sequence of Pantothenate synthetase (Mycobacterium tuberculosis (strain ATCC 25618 / H37Rv)) (P9WIL5 whole entry, looked up): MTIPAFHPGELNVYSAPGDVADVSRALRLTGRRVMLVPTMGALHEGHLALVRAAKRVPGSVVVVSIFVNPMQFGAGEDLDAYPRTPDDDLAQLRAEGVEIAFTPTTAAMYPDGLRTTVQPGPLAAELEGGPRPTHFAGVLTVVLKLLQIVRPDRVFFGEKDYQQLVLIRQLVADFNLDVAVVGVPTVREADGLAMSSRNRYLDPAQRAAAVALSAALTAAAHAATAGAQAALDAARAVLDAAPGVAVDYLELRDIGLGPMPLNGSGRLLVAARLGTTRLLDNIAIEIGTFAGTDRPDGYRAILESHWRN

Row | Compound | inhibition [%]
1 | COc1ccccc1S(=O)(=O)Cc1ccc(C(=O)NCCN2CCCCCC2)o1 | 0
2 | COc1cc(C(=O)Nc2cccc(-c3nc4cc(C)ccc4o3)c2)cc(OC)c1OC | 3
3 | O=c1oc2cc(O)ccc2c2oc3cc(O)ccc3c12 | 7
4 | O=C(CCc1ccccc1)Nc1ccncc1 | 0
5 | CC(=O)Nc1ccc(S(=O)(=O)Nc2nc3c(s2)CCCC3)cc1 | 2
6 | CCOC(=O)C1CCCN(C(=O)c2ccc(CS(=O)(=O)c3ccc(Br)cc3)o2)C1 (stereo not drawn) | 4
7 | COc1ccc2nc(NC(=O)c3ccoc3C)sc2c1 | 0
8 | CCCCC(O)(C(NC=O)C(=O)OC)C(F)(F)F (stereo not drawn) | 2
9 | O=C(CNS(=O)(=O)c1ccccc1)NCc1ccccn1 | 9
10 | CC1=C(C(=O)N2CCCCC2)C2(CCC(C)CC2)OC1=O (stereo not drawn) | 12
11 | COc1ccc(C2C(C(C)=O)=C(C)N=c3s/c(=C/c4ccc5c(c4)OCO5)c(=O)n32)cc1 (stereo not drawn) | 0
12 | CC(C)(C)n1nnnc1CN1CCC(NC(=O)NC2CCCCC2)CC1 | 0
13 | COc1ccc(C(C)=O)c(OC(=O)c2ccc(OC)c(OC)c2)c1 | 0
14 | CCOC(=O)N(C)c1ccc(C(O)(C(F)(F)F)C(F)(F)F)cc1 | 0
15 | Cc1onc(-c2ccccc2Cl)c1C(=O)NCCn1c(C)cc2ccccc21 | 8
16 | Nc1nnc(SCCOc2ccccc2)s1 | 3
17 | COc1cccc(N2CCN(Cc3cccnc3)CC2)c1 | 3
18 | COCCn1c(SCC(=O)Nc2nnc(C)s2)nnc1-c1ccncc1 | 7

Source: PubChem BioAssay
